Reference: PubChem BioAssay (NCI)
“And” between values parts separate entries of the source, which are not always exact repeats. Identical values can stand only once. The panel holds about 79,000 compounds, 15% with a hit somewhere; the sample as a whole holds those more often. Cut-off read from the data, not from the text of the source: active = growth inhibition above about 70%; inactive = the rest.

Key:
[1] = NCI Yeast Anticancer Drug Screen. Data for the rad50 strain (AID 155);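 note: 0% = growth of vehicle-only cultures of the same strain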; details: S. cerevisiae rad50 strain growth inhibition, stronger effect = higher value; at 50.0 µM unless noted
Procedure, shortened: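 Vehicle-treated cultures provide the reference for the growth inhibition reported for compound-exposed, repair-deficient yeast.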

[2] = NCI Yeast Anticancer Drug Screen. Data for the mec2-1 strain (AID 157); details: S. cerevisiae mec2-1 strain, stronger effect = higher value; at 50.0 µM unless noted
Procedure, shortened: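 Cells of the genetically defined mec2-1 yeast strain are incubated with test compound. Inhibition of growth is calculated against vehicle-treated controls.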

[3] = NCI Yeast Anticancer Drug Screen. Data for the sgs1 mgt1 strain (AID 161);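 note: 0% = growth of cultures given vehicle only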; details: S. cerevisiae sgs1 mgt1 strain, stronger effect = higher value; at 50.0 µM unless noted
Procedure, shortened: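 Mutant yeast exposed to compound; growth scored against vehicle-only wells.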

[4] = NCI Yeast Anticancer Drug Screen. Data for the cln2 rad14 strain (AID 165);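 note: 0% = growth equal to vehicle treated cultures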; details: S. cerevisiae cln2 rad14 strain, stronger effect = higher value; at 50.0 µM unless noted
Procedure, shortened: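 The screen exposed genetically defined yeast (cln2 rad14) to test compounds and scored growth inhibition relative to vehicle-treated controls.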

[5] = NCI Yeast Anticancer Drug Screen. Data for the bub3 strain (AID 167); details: S. cerevisiae bub3 mutant strain, stronger effect = higher value; at 50.0 µM unless noted
Procedure, shortened: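 Mutant yeast screening strain plus compound; vehicle-treated cultures serve as the 0% inhibition reference.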

[6] = NCI Yeast Anticancer Drug Screen. Data for the mlh1 rad18 strain (AID 175); details: S. cerevisiae mlh1 rad18 strain growth inhibition, stronger effect = higher value; at 50.0 µM unless noted
Procedure, shortened: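 Compound-treated yeast growth, normalised to vehicle controls. Strain bears defined DNA repair mutations.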

Measured: growth inhibition

CCCCCCCC(=O)Nc1cccc(O)c1
inactive: [1] 4.8% | [2] -6.95% | [3] -11.7% | [4] -34.9% | [5] -6.3% | [6] -6.15%

Cn1c(=O)c(C(=O)Nc2nc(C34CC5CC(CC(C5)C3)C4)cs2)c(O)c2ccccc21
inactive: [1] -27.8% | [2] -28.6% | [3] -5.7% | [4] 11.1% | [5] -10% | [6] -30.6%

C/C=C(/Br)C(=O)O
inactive: [1] -11.6% | [2] -6% | [3] -10.2% | [4] -53.5% | [5] -5.2% | [6] -12.9%

Cc1ccc(NC(=O)C(=O)CC(=O)c2sc(Nc3c(C)cccc3C)nc2C)cc1C
inactive: [1] 13.4% | [2] -9.95% | [3] 1.85% | [4] -27.7% | [5] -23.4% | [6] -2%

CC(C)CCO/N=C(\N)N=C(N)N
inactive: [1] -17.4% | [2] -5.8% | [3] 14.3% | [4] 2.7% | [5] -1.75% | [6] -1.9%

OCC1COCO1 (stereo unspecified)
inactive: [1] 0.35% | [2] -4.1% | [3] -8.75% | [4] -1.65% | [5] -6.5% | [6] 9.2%

CC1(C)OCC2OC3(c4nc(C#N)c(N)o4)OC(C)(C)OC3C2O1 (stereo unspecified)
inactive: [1] -18.8% | [2] -7.05% | [3] -48% | [4] -1.7% | [5] -39.2% | [6] -75%

c1cc(-c2cnc(-c3ccc4c(c3)CCCO4)o2)ccn1
inactive: [1] 40.5% | [2] 29.9% | [3] 31.6% | [4] 17.9% | [5] 46.5% | [6] 44.1%

CN(C)C(C#CCO)c1ccccc1 (stereo unspecified)
inactive: [1] -30.5% | [2] -13.2% | [3] 1.45% | [4] -3.55% | [5] -9.7% | [6] 4.8%

Cc1cccc2c1/C(=C1/c3ccccc3C(=O)c3cccc(C)c31)c1ccccc1C2=O
inactive: [1] -4.85% | [2] -24.1% | [3] -3.45% | [4] 14.3% | [5] -1.2% | [6] -6.15%

O=c1[nH]cnc2c1ncn2C1CCCO1 (stereo unspecified)
inactive: [1] -14.2% | [2] -3.3% | [3] -2.9% | [4] -24.1% | [5] 17.4% | [6] 0.9%

OCCCCCCCl
inactive: [1] -28.8% | [2] -24.8% | [3] -11.6% | [4] -6.65% | [5] -3.05% | [6] 3.6%

OCCC1CCCCN1 (stereo unspecified)
inactive: [1] 9.25% | [2] -8.4% | [3] -20.4% | [4] -18.4% | [5] -0.75% | [6] 54.5%

O=[N+]([O-])c1cc(F)ccc1S(=O)(=O)c1ccccc1
inactive: [1] 31.6% | [2] -40.5% | [3] 7.8% | [4] 1.85% | [5] -23.2% | [6] 0.65%

Cn1cnc2ncnc(Cl)c21
inactive: [1] 1.85% | [2] -3.45% | [3] 9.8% | [4] -19.1% | [5] -52.1% | [6] -26.9%

Clc1cccc(C2ON=C(c3ccccc3)N2C23CC4CC(CC(C4)C2)C3)c1Cl (stereo unspecified)
inactive: [1] 10.3% | [2] -6.55% | [3] 7.95% | [4] -13.5% | [5] -4% | [6] -3.95%

Clc1nc(NCCc2ccccc2)c2ncn(-c3ccccc3)c2n1
inactive: [1] 52.9% | [2] 47.2% | [3] 34.1% | [4] 12.9% | [5] 68.2% | [6] 42.8%

OCC12OCC(C=CC1O)O2 (stereo unspecified)
inactive: [1] -13.2% | [2] 17.1% | [3] -4.65% | [4] 1.2% | [5] -0.15% | [6] -8.5%

c1ccc(C2=NN(c3ccccc3)CC2)cc1
inactive: [1] -8.3% | [2] -3.15% | [3] 0.4% | [4] 9.25% | [5] 9.35% | [6] 2.05%

CCN(CC)N=Nc1ccc(C(=O)O)cc1
inactive: [1] 9.55% | [2] 1.7% | [3] -10.1% | [4] -8.8% | [5] 5.85% | [6] -2%

CSC(C1c2ccccc2N(c2ccc(C)cc2)c2[nH]c(=O)n(C)c(=O)c21)S(=O)(=O)c1ccc(C)cc1 (stereo unspecified)
inactive: [1] 23.1% | [2] 0% | [3] -21.8% | [4] -29% | [5] 0.15% | [6] 16.6%

CC(NCCN1CCOCC1)c1ccc2ccccc2c1 (stereo unspecified)
inactive: [1] 40.7% | [2] 15.4% | [3] 41.5% | [4] 23.9% | [5] 32.8% | [6] 42.6%

CCOc1cc(OCC)c2c(c1)C(=O)OC2=O
inactive: [1] 4.15% | [2] -3.8% | [3] 10% | [4] 4.05% | [5] -34.4% | [6] -10.2%

COc1ccc(-c2nc(N)c3ncn(C4OC(CO)C(O)C4O)c3n2)cc1 (stereo unspecified)
inactive: [1] -13.2% | [2] -23.9% | [3] -7.15% | [4] -12.2% | [5] -27.1% | [6] 15.4%

CN1CCCC1CCN (stereo unspecified)
inactive: [1] 0.15% | [2] -10.8% | [3] -13.8% | [4] -1% | [5] 3.9% | [6] 6.15%

c1ccc2c(c1)nnn2C1CCCCO1 (stereo unspecified)
inactive: [1] -4.8% | [2] -13.2% | [3] -19.5% | [4] -5.1% | [5] -22.4% | [6] -72.8%

OCC(O)COc1ccc(F)cc1 (stereo unspecified)
inactive: [1] 19.7% | [2] -16.2% | [3] -0.15% | [4] 4.55% | [5] -6.25% | [6] -12.1%

CCCCCCCCCCCCCCCCC(C(=O)O)C(O)(CC(=O)O)C(=O)O (stereo unspecified)
inactive: [1] 2.8% and 41.7% | [2] -14.7% and 16.6% | [3] 14.5% and 43.4% | [4] -10.7% and 16.6% | [5] -7.9% and 33.4% | [6] 7.25% and 31.6%

CC1=C(C#N)C(=C(C#N)C#N)OC1(C)Cc1ccccc1 (stereo unspecified)
inactive: [1] 8.25% | [2] 6.35% | [3] 24.6% | [4] 8.55% | [5] 2.85% | [6] 33.1%

CC(C)(C)NSc1nc2ccccc2s1
inactive: [1] -21.8% | [2] 2.45% | [3] -12.7% | [4] 4.2% | [5] -2.5% | [6] -8.5%

Cc1c(=O)n(C)c2ccccc2[n+]1[O-]
inactive: [1] 7.9% | [2] 16.1% | [3] 11.7% | [4] -8.65% | [5] 7.1% | [6] 7.65%

CN(C)c1nc(NC(=O)NC(=O)c2c(F)cccc2F)nc(N(C)C)n1
inactive: [1] -2% | [2] 11.3% | [3] 1.55% | [4] 8.45% | [5] 18.8% | [6] 10.3%

O=C(OCC(OC(=O)c1ccccc1)C1OCOC2COCOC21)c1ccccc1 (stereo unspecified)
inactive: [1] 3.35% | [2] -1.3% | [3] -5.6% | [4] -24.2% | [5] 0.45% | [6] 11.4%

CN(CC#CC#CCN(C)c1ccccc1)c1ccccc1
inactive: [1] -14.2% | [2] -28.1% | [3] -13.6% | [4] -27% | [5] -35.2% | [6] -20.1%

COC(=O)Nn1c(C)c(C(=O)OC)c(C(=O)Nc2ccccc2)c1-c1ccccc1
inactive: [1] 6.1% | [2] -3% | [3] -5.2% | [4] -1.45% | [5] 5.05% | [6] 23.5%

N#C/C(=C/n1c(=S)[nH]c2ccccc21)C(N)=O
inactive: [1] -30.3% | [2] -38.6% | [3] -19.2% | [4] -12.4% | [5] -7.25% | [6] -14.6%

COC(=O)C(CCCCCCCC(C(=O)OC)c1nc2n(c1O)C(=N)N=N2)c1nc2n(c1O)C(=N)N=N2 (stereo unspecified)
inactive: [1] -20.6% | [2] -3.75% | [3] -7.95% | [4] 11.8% | [5] 10.2% | [6] 4.75%

CCOC(=O)NC(=O)c1cn(CCOCCOC(=O)NCCCCCCNC(=O)OCCOCCn2cc(C(=O)NC(=O)OCC)c(=O)[nH]c2=O)c(=O)[nH]c1=O
inactive: [1] 5.05% | [2] 24.2% | [3] 25.6% | [4] 20.1% | [5] -6.9% | [6] 29.6%

Cc1nc(C(Cl)(Cl)Cl)[nH]c(=O)c1SCCO
inactive: [1] 12.8% | [2] -15.7% | [3] -9.05% | [4] 10.1% | [5] -2.4% | [6] -6.35%

O=C(CC(=O)Nc1ccccc1Cl)NNC(c1cc(N=Nc2ccc(Br)cc2)ccc1O)P(O)O (stereo unspecified)
inactive: [1] 1.8% | [2] 0.3% | [3] 16.6% | [4] 13.4% | [5] -8.25% | [6] -2.35%

N#CCCN1CCCC(=O)NC1=O
inactive: [1] 4.4% | [2] -14.4% | [3] -5.35% | [4] -37.7% | [5] -7.4% | [6] -15.4%
